Assay results published in PubChem BioAssay (NCATS).
Values without a mark were called inactive. Records with an inconclusive call do not appear. Active and inactive are the calls of the source. Calls follow the shape of the dose curve; as a rule, active = well fitted curve in the direction sought with a large enough effect; inconclusive = small, poorly fitted or top-dose-only effect, or another doubt; inactive = no such curve, though single readings can be large; an effect the other way counts as inactive or inconclusive.

How the values were obtained:
[1] = biological target: Cytochrome P450 3A4 (Homo sapiens) (UniProt P08684); experiment: qHTS Assay for Inhibitors and Substrates of Cytochrome P450 3A4 (AID 884); also: potency is read from the fitted curve at half-maximal effect; nearly all actives have a fitted effect of over 50% in size
Outline: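 Luminescent readout of luciferin produced by CYP3A4 (20 nM) dealkylation of Luciferin-PPXE, 25 uM (its KM). NADPH-driven reaction ran 60 min at RT after 10 min compound preincubation; data scaled to 57 uM ketoconazole as 100% inhibition.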

[2] = biological target: Cytochrome P450 3A4 (Homo sapiens) (UniProt P08684); experiment: qHTS Assay for Activators of Cytochrome P450 3A4 (AID 885); also: nearly all actives have a fitted effect of over 65% in size
Outline: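 Using 20nM recombinant human CYP3A4 in potassium phosphate (200mM), substrate Luciferin-PPXE at 25uM, luminescent luciferin detection followed a 60-min RT NADPH reaction; data scaled to 57 uM ketoconazole.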

Chain of Cytochrome P450 3A4 (Homo sapiens) (P08684 whole entry, looked up): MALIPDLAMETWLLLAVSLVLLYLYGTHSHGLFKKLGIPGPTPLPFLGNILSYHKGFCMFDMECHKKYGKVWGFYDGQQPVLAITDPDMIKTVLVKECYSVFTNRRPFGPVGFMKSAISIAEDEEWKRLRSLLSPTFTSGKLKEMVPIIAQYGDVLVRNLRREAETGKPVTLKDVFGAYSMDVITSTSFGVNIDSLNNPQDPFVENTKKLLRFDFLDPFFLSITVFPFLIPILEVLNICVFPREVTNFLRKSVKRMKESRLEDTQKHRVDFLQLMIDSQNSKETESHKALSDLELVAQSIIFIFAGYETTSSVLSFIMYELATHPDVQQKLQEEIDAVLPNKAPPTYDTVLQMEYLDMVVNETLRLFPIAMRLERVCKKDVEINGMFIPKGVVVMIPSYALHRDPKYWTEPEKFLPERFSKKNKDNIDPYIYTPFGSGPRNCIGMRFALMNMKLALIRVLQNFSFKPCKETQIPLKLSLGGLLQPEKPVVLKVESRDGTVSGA

For `CCCNC(=O)OC[C@@H]1O[C@H](CCO/N=C(\C)CCN2CCCCc3nc(C)c(C)cc32)C=C[C@@H]1Oc1ccc(OC)cc1`, the Potency [1] was 3.16 µM (active) and the activity change, positive = activation [2] was -95.5% [at 11.4 µM].
In the case of `COC(=O)c1cccc(C23CC4(C2)[C@H](CN(CC2CCCCC2)[C@@H]4c2ccccc2)C3c2ccccc2)c1` (some centres undefined), the Potency [1] is reported as 15.8 µM (active) and the Potency [2] is reported as “inactive”.
For `Cn1c(N)c(C(=O)COC(=O)c2cc(-c3ccco3)nc3ccccc23)c(=O)n(Cc2ccccc2)c1=O`, the Potency [1] was 10 µM (active) and the Potency [2] was “inactive”.
With `S=C=Nc1cccc(NC(=S)NCCCCNC(=S)Nc2cccc(N=C=S)c2)c1` the Potency [1] was 3.16 µM (active) and the Potency [2] was “inactive”.
In the case of `C#CCCCO/N=C1/C[C@@H](O)[C@@H](O)[C@@H]2[C@@H]3C(=O)N(Cc4ccccc4)C(=O)[C@H]3CC[C@H]12`, the Potency [1] is reported as 3.98 µM (active) and the activity change, positive = activation [2] is reported as -103% [at 11.4 µM].
With `C#CCCCO/N=C1/C[C@@H](O)[C@@H](O)[C@@H]2[C@@H]3C(=O)N([C@@H](C)c4ccccc4)C(=O)[C@H]3CC[C@@H]12` the Potency [1] was 3.98 µM (active) and the activity change, positive = activation [2] was -86% [at 11.4 µM].
In the case of `CCCCCCNC(=O)Nc1ccc(S(=O)(=O)Nc2ccc(CCNC[C@H](O)COc3ccc(O)cc3)cc2)cc1`, the Potency [1] is reported as 7.94 µM (active) and the Potency [2] is reported as “inactive”.
